Screening results from PubChem.
Most compounds without a hit are left out; they make up all but 2.6% or so of the library.
Fam108B counter = mouse Fam108B serine hydrolase inhibitors, primary screen, counter-screen for RBBP9 inhibitor project, biochemical, fluorescence polarization; recombinant Fam108B, FP-Rh probe fluorescence polarization; inhibition, % at 9.51 µM; 300,000 tested, 0.33% active; AID 1947, 2009;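 active means inhibition above the screen mean inhibition plus 3 SD, computed separately per campaign, cut at about 18% in these data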;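 further: inhibitors lower polarization as less probe binds the enzyme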
PRMT1 inh = PRMT1 methyltransferase inhibitors, primary screen, biochemical, fluorescence polarization. Protein arginine N-methyltransferase 1 (Homo sapiens), Q99873. inhibition, % at 2.79 µM. recombinant PRMT1, activity-based probe fluorescence polarization. AID 652257, 2013. 370,000 tested, 1.3% active;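 active means inhibition above about 21% made by adding two undisclosed values, limit read from the data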
TCR-CD3 inh = inhibitors of human TCR-CD3 interaction, primary screen, biochemical, fluorescence, TAMRA-labeled TCR probe. T-cell receptor (TCR). inhibition, % at 9.4 µM. 360,000 tested, 0.37% active. AID 651800, 2012; in the data active means inhibition above about 19%;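 further: recombinant mutant TCR 2C K166C tagged with TAMRA read by polarization; 0% = receptor in buffer alone and 100% = receptor with positive control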
PAD4 FP inh = human PAD4 inhibitors, primary screen, biochemical, fluorescence polarization, 1536-well format. Protein-arginine deiminase type-4 (Homo sapiens), Q9UM07. recombinant PAD4, RCA probe fluorescence polarization. inhibition, % at 6.36 µM. 330,000 tested, 0.41% active;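 active means percent inhibition above a cutoff equal to the mean of all tested compounds plus 3 SD, cut at about 15% in these data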;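 further: 0% = PAD4 with RCA probe and DMSO and 100% = probe without PAD4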
SIAE primary = human SIAE inhibitors, primary screen, biochemical, fluorescence polarization, FP-Rh probe, 1536-well HTS; Sialate O-acetylesterase (Homo sapiens), Q9HAT2; SIAE FP-Rh probe binding; inhibition, % at 9.66 µM; 370,000 tested, 0.69% active; AID 1053197, 2014;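 active means inhibition above a cutoff: mean of compounds within the control limits plus 3 SD of those, cut at about 17% in these data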;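 further: 0% = plate median of compound wells and 100% = probe without SIAE protein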
Target sequence (Q9HAT2 whole entry, looked up): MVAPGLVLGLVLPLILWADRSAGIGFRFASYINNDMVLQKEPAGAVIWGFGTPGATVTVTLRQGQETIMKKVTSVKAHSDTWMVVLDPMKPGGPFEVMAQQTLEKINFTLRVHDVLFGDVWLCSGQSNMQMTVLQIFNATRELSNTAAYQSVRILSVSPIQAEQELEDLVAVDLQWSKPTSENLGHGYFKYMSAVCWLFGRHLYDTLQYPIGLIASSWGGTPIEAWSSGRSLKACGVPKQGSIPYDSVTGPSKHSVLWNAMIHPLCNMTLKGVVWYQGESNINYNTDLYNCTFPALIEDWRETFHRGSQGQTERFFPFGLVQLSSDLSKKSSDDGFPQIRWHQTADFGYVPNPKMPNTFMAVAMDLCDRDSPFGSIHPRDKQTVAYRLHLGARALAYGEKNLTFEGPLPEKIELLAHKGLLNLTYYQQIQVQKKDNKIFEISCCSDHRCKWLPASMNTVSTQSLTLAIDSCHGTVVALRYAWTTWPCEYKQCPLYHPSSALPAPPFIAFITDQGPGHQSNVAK
PME-1 primary = PME-1 inhibitors via competitive probe labeling, primary screen, biochemical, fluorescence polarization, FP-Rh probe, HTS | Protein phosphatase methylesterase 1 (Homo sapiens), Q9Y570 | recombinant PME-1 | inhibition, % at 5.9 µM | 320,000 tested, 0.53% active | AID 2130, 2009;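 active means inhibition above the campaign mean of all compounds plus 3 SD, cut at about 26% in these data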;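 further: competitive labeling of PME-1 active site by serine hydrolase directed probe; 0% = PME-1 with DMSO and 100% = wells lacking PME-1 enzyme; inhibitors block probe labeling so polarization falls and inhibition rises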
SIAE confirm = human SIAE inhibitors, retest, confirmation, biochemical, fluorescence polarization, FP-Rh probe, triplicate; SIAE FP-Rh activity-based probe; 2,300 tested, 13% active; shares compounds with SIAE primary; inhibition, % at 9.66 µM;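 active means mean inhibition of the replicates above the hit cutoff set in the primary screen, cut at about 17% in these data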;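 further: 0% = SIAE with DMSO and probe and 100% = probe without SIAE; inhibitors lower polarization as more probe stays unbound to SIAE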
Starred values were filed as active, the others as inactive; / = not tested or not shown.

SMILES	Fam108B counter	PRMT1 inh	TCR-CD3 inh	PAD4 FP inh	SIAE primary	PME-1 primary	SIAE confirm
COc1ccc(OCc2cc(C(=O)N3CCCC(O)C3)no2)c2ccccc12 (centres undefined)	1	0	-1	3	18*	4	0
COc1cc(CNC(=O)c2cc(C(=O)NCc3cc(OC)cc(OC)c3)n(C)n2)cc(OC)c1	/	-1	-3	/	20*	/	-5
C=CCN1c2ccccc2[C@]23C[C@@H](C(=O)OC)N(C(=O)c4cc(C)oc4C)C2=NC(C(=O)OC)=C(C(=O)OC)[C@H]13	0	/	/	1	/	15	/
Cc1ccccc1Cn1cc(COC(=O)N2CCOCC2)nn1	/	-3	/	/	0	/	/
O=S1(=O)c2ccc(N3CCN(Cc4ccccc4F)CC3)cc2Oc2ccccc2CN1Cc1cn(Cc2cccc(F)c2)nn1	/	-3	/	/	-6	/	/
COc1ccccc1N1CCN(/N=C/c2cc(OC)c(O)c(OC)c2)CC1	6	2	-8	-2	20*	6	-2
CC(C)C[C@H](NC1(C(=O)NC2CCCCC2)CCOCC1)C(=O)NCC(c1ccccc1)c1ccccc1	/	3	/	/	-4	/	/
COCCNc1nc(NCCOc2ccccc2Cl)c2sc(-c3ccccc3)cc2n1	/	-7	1	/	20*	/	26*
O=C(NCCc1nc2ccccc2[nH]1)c1ccc(Cl)c([N+](=O)[O-])c1	0	2	-3	1	3	1	/
COC(=O)[C@]12CCCCC=C1N(Cc1ccc(OC)cc1)C(=O)[C@@H]2CC(=O)N1CCC(c2ccccc2)CC1	/	3	/	/	-2	/	/
CCOc1cc(/C=N\NC(=O)c2ccc(NC(=O)C(C)(C)C)cc2)ccc1OC(=O)c1ccc(C)cc1	-6	-1	0	-6	0	-14	/
CCC(C)[C@H](NC(=O)C1COC(O)([C@H](Cc2ccccc2)NC(=O)[C@@H](NC(=O)OCc2ccccc2)C(C)C)CN1C)C(=O)N[C@H](C(=O)OC)C(C)C (some centres undefined)	/	1	/	/	1	/	/
C/C(=N\NC(=O)c1cc(C)nc2ccccc12)c1ccco1	-2	-1	6	-1	0	-1	/
C[n+]1ccc2[nH]c3ccccc3c2c1	/	-3	4	/	26*	/	-6
CC(C)(C)c1ccc(C(=O)NC(=S)NNC(=O)c2cccs2)cc1	-2	2	-2	3	5	0	/
Nc1ccc2nc(-c3ccccn3)[nH]c2c1	12	-1	1	-9	51*	6	9
Cc1ccc(S(=O)(=O)Oc2ccccc2/C=N/NC(N)=S)cc1	2	-4	0	-2	1	-2	/
CCOc1cccc(CNc2ccc(O)cc2)c1OCc1ccc(Cl)cc1	17	4	16	-11	29*	22	8
Cc1cccc(-c2c3c(=O)n(C)c(=O)n(C)c3cn2CC2CCCO2)c1 (centres undefined)	-3	2	3	-4	19*	-1	-3
Cc1ccccc1NC(=O)C[C@H]1CC[C@H]2[C@@H](COc3ccc(NC(=O)Nc4ccccc4)cc3C(=O)N2C)O1	/	-2	/	/	-2	/	/
CCOC(=O)Cc1csc(NS(=O)(=O)c2ccc(F)cc2)n1	2	1	0	1	19*	1	-1
CCn1c(CCl)nc2cc(S(=O)(=O)N3CCOCC3)ccc21	/	-1	2	-1	18*	/	7
S=C(Nc1ccc(Nc2ccccc2)cc1)Nc1ccccn1	3	23*	0	-3	32*	23	3
Cc1ccc(-c2cc(C(=O)NN=Cc3ccc(-c4ccccc4)cc3)[nH]n2)cc1C	/	-2	/	/	8	/	/
CCCCN(C)c1nc(C)nc2c1nnn2Cc1ccccc1	/	1	/	/	1	/	/
SMILES	Fam108B counter	PRMT1 inh	TCR-CD3 inh	PAD4 FP inh	SIAE primary	PME-1 primary	SIAE confirm
COc1ccc(C2=Nc3cccc4cccc(c34)N2)cc1	13	3	5	0	26*	4	2
O=C(c1ccc(F)cc1Cl)N(Cc1ccccn1)CC1CCCO1 (centres undefined)	/	0	/	/	-7	/	/
C[C@H]1[C@@H](N(C)Cc2ccccc2)CC[C@@]23CCCN2C(=O)CCC[C@@H]13	/	0	/	/	2	/	/
O=C(c1ccccc1)n1ccc2ccc(-c3ccc4ccn(C(=O)c5ccccc5)c4c3)cc21	/	-1	/	/	-11	/	/
Nc1ccn([C@@H]2O[C@H](C(=O)N[C@H](Cc3ccccc3)C(=O)N3CCN(C(=O)N4CCCCC4)CC3)[C@@H](O)[C@H]2O)c(=O)n1	/	-3	-3	/	23*	/	18*
Nc1ccc(C(=O)N/N=C/c2cn(Cc3ccccc3F)c3ccccc23)cc1	/	2	2	/	20*	/	10
Cc1ccc(-n2ncc3c(N4CCN(c5ccccc5)CC4)ncnc32)c(C)c1	0	-3	-1	0	18*	0	3
O=S1(=O)c2ccc(Br)cc2OC[C@H](Cc2ccccc2)N1Cc1cn(CCC2OCCCO2)nn1	/	-3	/	/	1	/	/
O=C(O)Cn1c(CCS(=O)(=O)c2ccc(Br)cc2)nc2ccccc21	5	4	-4	0	29*	4	4
CCc1nnc(NC(=O)CCc2c[nH]c3ccccc23)s1	-4	1	-1	0	18*	2	5
COC[C@H]1CCCN1c1cccc2c1S(=O)(=O)N1CC[C@H](C1)O2	/	-4	/	/	2	/	/
CC(C)CNC(=O)C1Nc2ccccc2C2C=CCC12 (centres undefined)	8	15	-7	-6	20*	5	5
Cc1[nH]c(=O)c(C#N)c2c1COC(C)(C)C2	0	/	/	1	/	-3	/
COc1ccc2[nH]c(C(=O)N/N=C/c3ccc(OC)c(O)c3)cc2c1	13	3	-3	1	15	26	/
O=C(N1CCOCC1)N1CC[C@H]2[C@H](CCCN2Cc2cc(F)cc(F)c2)C1	/	-6	/	/	-1	/	/
Cc1cc2oc(C(=O)N3CCN(CCc4ccccn4)CC3)c(C)c2cc1C	3	1	-2	-1	24*	4	5
